# Source: PubChem (National Center for Advancing Translational Sciences (NCATS))
# L3MBTL1 inh = L3MBTL1 (human) inhibition; AlphaScreen L3MBTL1–H3K9me1 peptide binding; 230,000 tested, 0.66% active; Potency, µM (titrated, usually from 57.1 µM), for inactives: top-dose activity, negative = inhibition, most hits filed as inhibitors; Q9Y468; also: nearly all actives have a fitted effect of over 60% in size
#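 Read-out is AlphaScreen signal from streptavidin donor and nickel chelate acceptor beads (10 ug/mL final each) bridging L3MBTL1 (50 nM) and biotinylated K9-monomethylated H3(1-15) peptide (75 nM), after 30 min compound exposure at room temperature.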
# RGS12 GoLoco inh = RGS12 GoLoco-Gai1 interaction inhibition; Gai1:RGS12 GoLoco peptide FP, rhodamine, 10 min; Potency, µM (doses to about 61.6 µM), for inactives: at the top dose activity, negative = inhibition, most hits filed as inhibitors; 230,000 tested, 0.44% active; active = well fitted inhibition curve with a large enough effect, not every such curve was filed as active; inactive = no such curve, though single readings can be large or run the other way; also: nearly all actives have a fitted effect of over 30% in size
# RECQ1 helicase = RECQ1 (human) helicase inhibition; 240,000 tested, 0.54% active; RECQ1 DNA unwinding, red fluorescence kinetic read; P46063; Potency, µM (titrated, usually from 57.3 µM), inactives show at the highest dose activity, negative = inhibition, actives largely listed as inhibitors; AID 2549;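 also: plate controls were vehicle for no effect and no enzyme for full effect; nearly all actives have a fitted effect of over 30% in size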
#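 50 nM RECQ1T1 preincubated 15 min with compound in Tris pH 8.0 buffer with MgCl2, DTT, Tween-20 and 2.5 ug/ml poly(dI-dC); started with 200 nM TAMRA/BHQ-2 forked duplex and 2 mM ATP. Unwinding read as fluorescence (525/598 nm), two reads 2 h apart.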
# APEX1 inh = APE1 (human) endonuclease inhibition; P27695; recombinant APE1, TAMRA/BHQ-2 abasic DNA cleavage fluorescence; Potency, µM (series often up to 65.8 µM), for the others: at the highest dose activity change, negative = inhibition, actives largely listed as inhibitors; 350,000 tested, 0.35% active; AID 2517;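 also: plate controls were vehicle for no effect and reference inhibitor for full effect; nearly all actives have a fitted effect of over 55% in size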
#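 Measures dequenching upon AP-site incision of a 5'-TAMRA/3'-BHQ-2 THF-containing duplex, 50 nM; human APE1 0.75 nM after 15 min room-temperature exposure to compound; kinetic three-point read at one-minute spacing.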
# JMJD2E inh = JMJD2E (human) inhibition | B2RXH2 | Potency, µM (top dose mostly 57.1 µM), inactives show at the top dose activity change, negative = inhibition, usual class: inhibitors | 230,000 tested, 1.6% active | AID 2147 | JMJD2E catalytic domain, FDH-coupled NADH fluorescence (FDH is formaldehyde dehydrogenase);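 also: 0% = wells with enzyme and -100% = buffer wells without enzyme; nearly all actives have a fitted effect of over 50% in size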
# BLM helicase inh = inhibitors of human Bloom syndrome helicase BLM. P54132. recombinant BLM DNA unwinding, fluorescence dequenching. Potency, µM (highest dose often 56.1 µM), for the others: at the highest dose activity change, negative = inhibition, most hits filed as inhibitors. 350,000 tested, 0.2% active. AID 2528;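 also: plate controls were vehicle for no effect and no enzyme for full effect; nearly all actives have a fitted effect of over 35% in size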
# An asterisk follows results filed as active; i = inactive; ? = inconclusive; · = no result shown; [ ] = another dose, or the depositor's remark. The entries come from a sample that favours hits as a whole. Unless noted, calls follow the shape of the dose curve; as a rule, active = well fitted curve in the direction sought with a large enough effect; inconclusive = small, poorly fitted or top-dose-only effect, or another doubt; inactive = no such curve, though single readings can be large; an effect the other way counts as inactive or inconclusive. Unless noted, % is scaled to controls: 0 for no effect and ±100 for the full control effect; potency is read from the fitted curve at half-maximal effect.
SMILES,L3MBTL1 inh,RGS12 GoLoco inh,RECQ1 helicase,APEX1 inh,JMJD2E inh,BLM helicase inh
O=c1c(-c2ccccc2)nc2cnc(N3CCOCC3)nc2n1C1CC1,·,-12%,i,14%,·,1%
O=C(N/N=C/c1cc(Br)cc(Br)c1O)c1ccncc1,25µM*,12%,i,1%,?,-8%
CCN(CC)c1ccc(/C=N/Nc2cccc(C)c2)c(O)c1,-28%,-2%,-7%,3%,?,-3%
COc1cccc(OC)c1-c1cc(C(=O)NC2(C(=O)O)C3CC4CC(C3)CC2C4)nn1-c1ccc(C(=O)N(C)CCCN(C)C)cc1C(C)C (stereo not drawn),·,·,-9%,17%,·,4%
COC(=O)CC1c2ccccc2C=C(/C=C/c2ccc3c(c2)OCO3)N1C(=O)OC (stereo not drawn),·,-4%[14.2 µM],-5%[11.5 µM],-6%[12.4 µM],?,-2%[12.4 µM]
COc1cc(N=c2ssnc2Cl)cc(OC)c1,-9%[11.4 µM],16µM*,5%,-8%,20µM*,2%
O=[N+]([O-])c1cccc2c(S(=O)(=O)N3CCOCC3)cccc12,-15%,·,·,11µM*,·,-8%
CCOC(=O)N1CCc2c(sc3c2c(=O)n(Cc2ccccc2)c(=O)n3CC(=O)Nc2ccc(C)cc2C)C1,·,·,·,·,·,-5%
N=C1CCC(=N)c2c1c(O)c1ccccc1c2O,7.1µM*,8%,?,?,?,32µM*
CC1CN(Cc2c(O)ccc3c(=O)c(-c4ccccc4)coc23)CC(C)O1 (stereo not drawn),4%,8%,-1%,9%,2%,-3%
O=C(Nc1cccc(N2C(=O)C=CC2=O)c1)c1cccs1,28µM*,·,·,-11%,·,·
Cc1c(C)n(CC(O)CNc2ccccc2)c2ccccc12 (stereo not drawn),-17%,11%,i,-3%,18µM*,-10%
Cc1ccc(-c2cc(-c3ccco3)c3c(N)c(C(=O)NN)oc3n2)cc1,18%,29%,-2%,-3%,3.2µM*,3%
CCn1c2ccccc2c2cc(NC(=O)COC(=O)c3ccc(NC(=O)CC#N)cc3)ccc21,32µM*,·,·,-20%,·,·
O=C(O)c1ccc(Cl)c(S(=O)(=O)N2CCCC2)c1,-30%,6%,-4%,28µM*,-2%,3%
CC#CCN1c2ccccc2[C@]23C[C@@H](C(=O)OC)N(S(=O)(=O)c4cccs4)C2=NC(C(=O)OC)=C(C(=O)OC)[C@H]13,·,-4%[14.2 µM],3%[11.5 µM],1%[12.4 µM],1%[11.4 µM],-8%[12.4 µM]
COC(=O)c1ccc(/C=C(\C#N)c2ccccn2)cc1,·,1%,-3%,-5%,?,1%
c1ccc(C2c3[nH]c4ccccc4c3CCN2Cc2cccn2-c2ccccn2)nc1 (stereo not drawn),-23%,10%,-2%,-3%,?,-5%
CCCCSCCCNC(=O)CN1C(=O)c2cccnc2Oc2ccc(Cl)cc21,·,·,·,·,·,-3%
O=C(Cn1nc2ccccc2n1)N/N=C/c1cc([N+](=O)[O-])ccc1O,7.9µM*,-4%,3%,-1%,4%,1%
Cc1ccc(-n2cccn2)cc1,5%,8%,-8%,0%,2%,2%
CCCN(CCC)C1=CC(=[N+]2CCCC2)CC(C)(C)C1,-14%,7.9µM*,-8%,17%,5%,6%
CCCN1C(=O)/C(=C\C=C2\N(CC)c3ccccc3C2(C)C)SC1=S,?,-99%,i,5%,?,-2%
CN1CCN(c2ncc3nc(-c4ccccc4)c(=O)n(C)c3n2)CC1,·,0%,-3%,1%,·,-12%
COc1ccc(CCNC(=O)Cc2c(C)c3c(cc(C)c4c(C)coc43)oc2=O)cc1,·,·,·,·,·,2%
CCOc1cc2c(C#N)c(N3CCCCC3)nc(N)c2c(N)n1,·,39%,-1%,-6%,?,28µM*
O=C(Cc1c[nH]c2ccccc12)N/N=C/c1ccccc1O,-15%,2%,0%,-5%,25µM*,-4%
